Data taken from the supplement of paper PMC12024529.

Tested on: HEK293 WT BDD-FVIII-Gluc
Assay: secreted FVIII-Gluc luciferase Z-score vs DMSO control; higher = more FVIII-Gluc secretion
Settings: 5 µM
Description: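 Natural plant-compound library (480 compounds, ST catalogue IDs) screened on HEK293 cells stably expressing WT BDD-FVIII-Gaussia luciferase fusion at 5 µM. Secreted Gluc activity in the medium is given as a Z-score relative to DMSO controls.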

Point of comparison: `C[C@@H]1O[C@@H](O[C@H]2C[C@@H](O)[C@]3(CO)[C@H]4[C@H](O)C[C@]5(C)[C@@H](C6=CC(=O)OC6)CC[C@]5(O)[C@@H]4CC[C@]3(O)C2)[C@H](O)[C@H](O)[C@H]1O`, “secreted FVIII-Gluc luciferase Z-score” value -3.87. Against it:
- COc1cc2c(cc1OC)-c1c(OC)c(OC)c(C=O)c3c1[C@H](C2)N(C)CC3 — higher, 0.0709
- COc1ccc2c(c1O)-c1c(OC)c(OC)cc3c1[C@H](C2)N(C)CC3 — higher, 0.32
- COC1=CC2C3Cc4ccc(OC)c(O)c4C2(CCN3C)CC1=O (stereo not given) — higher, -0.0187
- COc1cc2c(cc1O)CCNC2C (stereo not given) — higher, 0.0191
- CCC1CN2CCc3cc(OC)c(OC)cc3[C@@H]2C[C@@H]1C[C@H]1NCCc2cc(OC)c(OC)cc21 (stereo not given in full) — lower, -3.94
- O=CN1CCCCC1C1CC[C@H]2CCCCN2C1 (stereo not given in full) — higher, 0.233
- CN1[C@@H]2CC[C@H]1CC(OC(=O)C(CO)c1ccccc1)C2 (stereo not given in full) — higher, -0.395
- CN1CC[C@@]2(C)c3cc(O)ccc3N(C)[C@@H]12 — higher, -0.624
- CCCCc1ccc(C(=O)O)nc1 — higher, 0.032
- O=C1C=C2C=C[C@@H]3C[C@@]2(O1)[C@H]1CCCCN31 — higher, 0.666
- CC1CC[C@@]2(OC1)O[C@H]1[C@@H](O)[C@H]3[C@@H]4CC[C@H]5C[C@@H](O[C@@H]6O[C@H](CO)[C@H](O[C@@H]7O[C@H](CO)[C@@H](O)[C@H](O[C@@H]8OC[C@@H](O)[C@H](O)[C@H]8O)[C@H]7O[C@@H]7O[C@H](CO)[C@@H](O)[C@H](O[C@@H]8O[C@H](CO)[C@@H](O)[C@H](O)[C@H]8O)[C@H]7O)[C@H](O)[C@H]6O)[C@H](O)C[C@]5(C)[C@H]4CC[C@]3(C)[C@H]1[C@@H]2C (stereo not given in full) — higher, 0.427
- CN1CCc2cc3c(cc2[C@H]1[C@H]1OC(=O)c2c1ccc1c2OCO1)OCO3 — higher, 0.159
- CN(C)[C@@H]1C(=O)C(C(N)=O)=C(O)[C@@]2(O)C(=O)C3=C(O)c4c(O)cccc4[C@@](C)(O)[C@H]3[C@H](O)[C@@H]12 — higher, 0.919
- O=CN1C[C@@H]2C[C@H](C1)c1cccc(=O)n1C2 — higher, 0.583
- CC1(C)S[C@@H]2[C@H](N)C(=O)N2[C@H]1C(=O)O — higher, -1.19
- CN1CC(C(=O)NC2(C)OC3(O)C4CCCN4C(=O)C(Cc4ccccc4)N3C2=O)C=C2c3cccc4[nH]cc(c34)CC21 (stereo not given) — higher, 0.871
- COc1cc([C@@H]2c3cc4c(cc3[C@H](O)[C@H]3COC(=O)[C@H]23)OCO4)cc(OC)c1OC — lower, -3.94
- C[C@@H](CO)NC(=O)[C@@H]1C=C2c3cccc4[nH]cc(c34)C[C@H]2N(C)C1 — higher, 0.475
- CC1CCC2C(C)C(=O)OC3OC4(C)CCC1C32OO4 (stereo not given) — higher, -0.111
- CN(C)Cc1c[nH]c2ccccc12 — higher, 0.161
- COc1cc2c(c(OC)c1OC)-c1ccc(O)c(=O)cc1[C@@H](NC(C)=O)CC2 — higher, 0.222
- CN1CCc2cc3c(cc2[C@H]1[C@@H]1OC(=O)c2c1ccc1c2OCO1)OCO3 — higher, 0.754
- COc1ccn(C)c(=O)c1C#N — higher, -0.599
- CC12C(=O)OC(=O)C1(C)C1CCC2O1 (stereo not given) — lower, -4.31
- C[C@@H]1OC(=O)[C@H]2C[C@H]3CCCC[C@@H]3[C@@H](/C=C/[C@@H]3CCC[C@@H](C)N3C)[C@@H]12 — higher, -0.126
- O=c1cccc2n1C[C@@H]1CNC[C@H]2C1 — higher, 0.0778
- O=c1cccc2n1CC1CC2CN2CCCC[C@H]12 (stereo not given in full) — higher, 0.225
- O=c1cccc2n1CC1CC2CN(CCO)C1 (stereo not given) — higher, 0.624
- COc1cc2c(cc1OC)C13CCN4CC5=CCOC6CC(=O)N2C1C6C5CC43 (stereo not given) — higher, 0.159
- CCN1C[C@]2(C)CC[C@H](O)[C@@]34C5C[C@@H]6[C@@H](OC)C[C@@](O)(C5[C@H]6O)[C@@H](CC23)C14 (stereo not given in full) — higher, 0.562
- CC1=CC(=O)C2=C(C)C[C@H](O)[C@H]3[C@H](C)C(=O)O[C@@H]3C12 (stereo not given in full) — higher, -0.726
- C/C=C/c1ccc2c(c1)OCO2 — higher, 0.131
- COc1ccc2c(c1OC)C(=O)O[C@@H]2[C@H]1c2cc3c(cc2CCN1C)OCO3 — higher, 1.04
- CC1=NCCc2c1[nH]c1cc(O)ccc21 — higher, -0.262
- CN1C[C@@H](CO)C=C2c3cccc4[nH]cc(c34)CC21 (stereo not given in full) — higher, 0.731
- COc1cc2c(cc1O)C[C@H]1c3c(cc(OC)c(O)c3-2)CCN1C — higher, 0.61
- C[C@H]1CCC/C=C/C2C[C@H](O)C[C@H]2[C@H](O)/C=C/C(=O)O1 (stereo not given in full) — lower, -4.99
- C=C[C@H]1CN2CCC1CC2c1[nH]c2ccccc2c1CCO (stereo not given in full) — higher, 0.502
- OC1COC(NC2OCC(O)C(O)C2O)C(O)C1O (stereo not given) — higher, 0.00225
